Counter-ions that a name gives are not always drawn.

The assay has as its system Ruminococcus gnavus DSM 108212. Put plainly: growth (OD595) fold change vs plate DMSO controls (fold change (ratio)); higher = more growth. Particulars: incubation time: 27 h, anaerobic, 37 °C. In outline: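 Growth is expressed as the fold change relative to the median of the DMSO control wells on each plate. Cultures in mGAM were grown anaerobically in 96-well plates for 27 h at 37 °C, shaken, and read at 595 nm. Readings were blank-subtracted, corrected for compound background with 20 µM compound solutions in water, and converted to OD with a calibration factor of 5. Fold changes above 1.5 were set to NA, and each value is the mean of 2 biological replicates.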
As to `CCOC(=O)[C@@](C)(N)Cc1ccc(O)c(O)c1` [Methyldopate hydrochloride] (20 µM), the growth amounted to 1.14.
On to `O=C(NCCO[N+](=O)[O-])c1cccnc1` [Nicorandil] (20 µM), for which the growth turned out to be 1.35.
With `CN1CCN(c2c(F)cc3c(=O)c(C(=O)O)cn(CCF)c3c2F)CC1` [Fleroxacin] (20 µM), the growth was 0.
As to `Cn1c(=O)c2c(ncn2CC(=O)O)n(C)c1=O` [Acefylline] (20 µM), the growth amounted to 1.06.
`CC(=O)[C@H]1CC[C@H]2[C@@H]3C[C@H](C)C4=CC(=O)CC[C@]4(C)[C@H]3[C@@H](O)C[C@]12C` [Medrysone] (20 µM): the growth was determined as 1.03.
With `C=C1c2c(Cl)ccc(O)c2C(O)=C2C(=O)[C@]3(O)C(O)=C(C(N)=O)C(=O)[C@@H](N(C)C)[C@@H]3[C@@H](O)[C@H]12.O=C(O)c1cc(S(=O)(=O)O)ccc1O` [Meclocycline sulfosalicylate] (20 µM), the growth was determined as 0.113.
For the compound `N[C@@H](CSCCCO)C(=O)O` [Fudosteine] (20 µM), the growth is 1.14.
In the case of `CC1=C(C(=O)O)N2C(=O)[C@@H](NC(=O)[C@H](N)C3=CCC=CC3)[C@H]2SC1` [Cephradine monohydrate] (20 µM), the growth was determined as 1.07.
Take `Nc1ncnc2c1ncn2[C@@H]1O[C@H](CO)[C@@H](O)[C@@H]1O` [Vidarabine] (20 µM): the growth worked out at 0.857.
Then `CC(C)(CO)[C@@H](O)C(=O)NCCC(=O)NCCSSCCNC(=O)CCNC(=O)[C@H](O)C(C)(C)CO` [D-Pantethine] (20 µM), with 0.955; and `CC(=O)SCC(Cc1ccccc1)C(=O)NCC(=O)OCc1ccccc1` (stereo unspecified) [Racecadotril] (20 µM), with 0.929.

The values are drawn from the supplement of paper PMC12494721.
